Compounds without any hit were thinned out: in the full panel of roughly 83,000, 20% have a hit.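 In brief: 96-well plates, 48 h treatment, single concentration, percent growth endpoint.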 A number with no mark means an inactive call. Active and inactive are the calls of the source. Rule for the calls: active = growth percent below 10; inactive = the rest.

Among the test systems are T-47D breast; BT-549 breast; MDA-MB-435 melanoma; SW-620 colon; MCF7 breast; HCT-116 colon; HCC-2998 colon; KM12 colon.
Holding throughout (test): NCI-60 one-dose screen, 48 h (100 = growth as untreated, 0 = no growth, -100 = all killed)
What all share (conditions): 10 µM unless noted

Take `c1ccc(Nc2nc3c(s2)CCc2c[nH]cc2-3)nc1`: the growth in the experiment with T-47D breast is 11%; with BT-549 breast it was 95.4%; in the experiment on MDA-MB-435 melanoma it was 110%; with SW-620 colon, 102%; with MCF7 breast it was 65.1%; in the experiment on HCT-116 colon, 72.2%. The growth with HCC-2998 colon is 103%; in the experiment with KM12 colon it was 92.3%.

`CC1=C(Cl)C(=O)c2cc(C)ccc2C1=O`: the growth in the experiment on T-47D breast is 96.9%; with BT-549 breast, 97.9%; with MDA-MB-435 melanoma, 105%; with SW-620 colon, 105%; in the experiment on MCF7 breast, 91.2%; in the experiment on HCT-116 colon it was 106%. The growth was 104% in the experiment on HCC-2998 colon and 102% in the experiment with KM12 colon.

On to `COc1cc(O)c2c(=O)c3c(CC=C(C)C)cc(OC)c(O)c3oc2c1`, for which the growth with T-47D breast was 45.9%; with BT-549 breast, 33.2%; in the experiment with MDA-MB-435 melanoma, -3.84% (active); with SW-620 colon it was 26.3%; in the experiment on MCF7 breast, 23%; in the experiment with HCT-116 colon, 11.8%. The growth is 53.4% in the experiment with HCC-2998 colon and 23.2% in the experiment with KM12 colon.

In the case of `c1cc(OCCN2CCCC2)ccc1CNc1ccc2nc(CCC3CCCCC3)[nH]c2c1`, the growth with T-47D breast is -11.5% (active); with BT-549 breast it was 82.5%; with MDA-MB-435 melanoma, -50.7% (active); in the experiment with SW-620 colon, 8.87% (active); with MCF7 breast, 3.44% (active); in the experiment with HCT-116 colon, 15.3%. For the same compound, the growth in the experiment on HCC-2998 colon is 19.7%; with KM12 colon, 52.5%.

In the case of `CS(=O)/C(C#N)=C\C=C\c1cccc(Cl)c1` (stereo not given), the growth in the experiment with T-47D breast was 16.5%; in the experiment on BT-549 breast, 9.95% (active); in the experiment on MDA-MB-435 melanoma it was 5.01% (active); in the experiment on SW-620 colon it was 14.9%; in the experiment on MCF7 breast, 12.9%; with HCT-116 colon, -28.1% (active). Moreover, the values for the growth in the experiment on HCC-2998 colon and in the experiment with KM12 colon were -31.1% (active) and 12.5%, respectively.

Take `O=C(NCCN1CCOCC1)OCc1ccc2c(Cl)cc(Cl)c(O)c2n1`: the growth in the experiment with T-47D breast was 74.8%; with BT-549 breast, 83%; with MDA-MB-435 melanoma it was 65.8%; with SW-620 colon it was 87.6%; in the experiment with MCF7 breast it was 51%; in the experiment with HCT-116 colon, 39.1%. Also, the figures for the growth with HCC-2998 colon and with KM12 colon were 83.5% and 53.2%, respectively.

On to `CCC(C)(C)c1ccc(Nc2ccc(Nc3ccc(C(C)(C)CC)cc3)cc2)cc1`, for which the growth in the experiment with T-47D breast is 58.4%; in the experiment on BT-549 breast, 133%; in the experiment with MDA-MB-435 melanoma, 97.1%; in the experiment on SW-620 colon, 85.5%; with MCF7 breast, 80%; with HCT-116 colon, 60.5%. Further, the growth in the experiment on HCC-2998 colon is 101%; in the experiment on KM12 colon, 89.9%.

On to `CCN1C(=O)N(CC)C2C1NN=c1s/c(=C\c3ccc(OC)cc3)c(=O)n12` (stereo not given), for which the growth is 57.3% with T-47D breast; 9.76% (active) in the experiment with BT-549 breast; -23.7% (active) with MDA-MB-435 melanoma; 22.8% in the experiment with SW-620 colon; 14.4% with MCF7 breast; 9.53% (active) in the experiment with HCT-116 colon. Besides, the growth in the experiment on HCC-2998 colon is 15.4%; with KM12 colon, 10.5%.

`CN1CCN(Cc2ccc(NC(=O)c3cncc(C#Cc4cnc(N)cc4C#N)c3)cc2C(F)(F)F)CC1`: the growth in the experiment on T-47D breast was 24.7%; with BT-549 breast, 37.5%; in the experiment on MDA-MB-435 melanoma, 2.03% (active); in the experiment with SW-620 colon, -2.02% (active); in the experiment with MCF7 breast, 18.7%; with HCT-116 colon, 1.47% (active). For the same compound, the growth was 22.5% in the experiment with HCC-2998 colon and 5.45% (active) in the experiment on KM12 colon.

`O=C(Oc1ccc2c(c1)sc1nc(-c3ccccc3)[nH]c(=O)c12)C(F)(F)F`: the growth in the experiment with T-47D breast was 32.3%; in the experiment on BT-549 breast, 44.3%; in the experiment with MDA-MB-435 melanoma, -55.4% (active); in the experiment with SW-620 colon, 18.4%; in the experiment on MCF7 breast it was 17.1%; in the experiment on HCT-116 colon, 19.8%. The values for the growth in the experiment with HCC-2998 colon and with KM12 colon were 31.2% and 11.2%, respectively.

For the compound `O=C1CCCCN1c1ccc(C2=NCCCN2)cc1`, the growth in the experiment with T-47D breast was 57.8%; in the experiment with BT-549 breast, 89.6%; with MDA-MB-435 melanoma, 96.9%; with SW-620 colon, 85.7%; in the experiment with MCF7 breast, 84.2%; in the experiment on HCT-116 colon, 92.1%. The growth with HCC-2998 colon was 109%; in the experiment on KM12 colon, 90%.

As for `O=C(Nc1ccccc1O)c1ccc(CNc2ccnc(C(F)(F)F)c2)cc1`, the growth in the experiment with T-47D breast was 32.1%; in the experiment on BT-549 breast, 47.4%; in the experiment with MDA-MB-435 melanoma, 45.3%; in the experiment with SW-620 colon, 72.8%; in the experiment with MCF7 breast it was 50.1%; in the experiment on HCT-116 colon it was 42.2%. Also, the growth was 99.6% in the experiment on HCC-2998 colon and 62.6% with KM12 colon.

On to `Clc1ccc(Nc2nnc(CNc3ccccc3)c3ccccc23)cc1`, for which the growth is 2.82% (active) in the experiment on T-47D breast; 4.94% (active) with BT-549 breast; 4.17% (active) with MDA-MB-435 melanoma; 30.8% in the experiment on SW-620 colon; 9.2% (active) in the experiment on MCF7 breast; 9.94% (active) in the experiment with HCT-116 colon. The growth in the experiment with HCC-2998 colon was 18.3%; in the experiment on KM12 colon it was 8.93% (active).

In the case of `COc1ccccc1S(=O)(=O)Nc1ccc2c3c(cc(CCC(=O)NCCCCNc4cccc5c4C(=O)N(C4CCC(=O)NC4=O)C5=O)cc13)C(=O)N2C` (stereo not given), the growth in the experiment with T-47D breast is 3.74% (active); with BT-549 breast, -10.9% (active); with MDA-MB-435 melanoma, 23.2%; in the experiment on SW-620 colon it was 7.68% (active); in the experiment with MCF7 breast, 6.07% (active); with HCT-116 colon, 46.2%. The growth in the experiment on HCC-2998 colon is 10.9%; in the experiment on KM12 colon, 20.2%.

For `N#C/C(=C\c1ccc(-c2cccc(Cl)c2)o1)C(=O)Nc1ncc(Cc2ccc(Cl)cc2)s1`, the growth in the experiment with T-47D breast is 20.7%; in the experiment on BT-549 breast, 72.9%; in the experiment with MDA-MB-435 melanoma it was 56.5%; in the experiment on SW-620 colon, 62.5%; with MCF7 breast it was 54.4%; with HCT-116 colon, 41.9%. The growth with HCC-2998 colon is 94.3%; with KM12 colon, 48.6%.

(Values after PubChem BioAssay (NCI).)
